Results: ChEMBL document CHEMBL1961873, “Compounds: GSK PKIS; Assays: Nanosyn kinase panel” (2012)

Legend:
[1] = target: Tyrosine-protein kinase SYK (Homo sapiens) (UniProt P43405); conditions: at 1 µM
[2] = target: T1, Tyrosine-protein kinase Tec (Homo sapiens) (UniProt P42680); conditions: at 0.1 µM
T1 sequence (whole entry): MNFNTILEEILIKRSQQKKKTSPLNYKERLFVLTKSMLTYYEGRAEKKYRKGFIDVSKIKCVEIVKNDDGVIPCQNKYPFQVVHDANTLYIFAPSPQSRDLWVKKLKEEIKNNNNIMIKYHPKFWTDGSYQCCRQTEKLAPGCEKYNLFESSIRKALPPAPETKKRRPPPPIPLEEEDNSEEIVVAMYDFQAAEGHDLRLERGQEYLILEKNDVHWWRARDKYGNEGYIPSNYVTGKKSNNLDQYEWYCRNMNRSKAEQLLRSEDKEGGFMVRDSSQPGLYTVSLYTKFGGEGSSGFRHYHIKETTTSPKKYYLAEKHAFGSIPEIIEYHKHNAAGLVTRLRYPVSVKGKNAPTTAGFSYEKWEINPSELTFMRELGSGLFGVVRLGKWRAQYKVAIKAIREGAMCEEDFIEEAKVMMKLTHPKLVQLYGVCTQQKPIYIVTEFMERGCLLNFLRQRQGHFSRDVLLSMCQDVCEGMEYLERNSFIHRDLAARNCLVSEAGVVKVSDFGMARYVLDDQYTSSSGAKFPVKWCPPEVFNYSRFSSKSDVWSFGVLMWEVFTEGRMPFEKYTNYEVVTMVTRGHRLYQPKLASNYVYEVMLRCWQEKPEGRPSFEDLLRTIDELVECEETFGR

[3] = target: T1, Tyrosine-protein kinase Tec (Homo sapiens); conditions: at 1 µM
[4] = target: Angiopoietin-1 receptor (Homo sapiens) (UniProt Q02763); conditions: at 0.1 µM
Angiopoietin-1 receptor (Homo sapiens), sequence (Q02763 whole entry): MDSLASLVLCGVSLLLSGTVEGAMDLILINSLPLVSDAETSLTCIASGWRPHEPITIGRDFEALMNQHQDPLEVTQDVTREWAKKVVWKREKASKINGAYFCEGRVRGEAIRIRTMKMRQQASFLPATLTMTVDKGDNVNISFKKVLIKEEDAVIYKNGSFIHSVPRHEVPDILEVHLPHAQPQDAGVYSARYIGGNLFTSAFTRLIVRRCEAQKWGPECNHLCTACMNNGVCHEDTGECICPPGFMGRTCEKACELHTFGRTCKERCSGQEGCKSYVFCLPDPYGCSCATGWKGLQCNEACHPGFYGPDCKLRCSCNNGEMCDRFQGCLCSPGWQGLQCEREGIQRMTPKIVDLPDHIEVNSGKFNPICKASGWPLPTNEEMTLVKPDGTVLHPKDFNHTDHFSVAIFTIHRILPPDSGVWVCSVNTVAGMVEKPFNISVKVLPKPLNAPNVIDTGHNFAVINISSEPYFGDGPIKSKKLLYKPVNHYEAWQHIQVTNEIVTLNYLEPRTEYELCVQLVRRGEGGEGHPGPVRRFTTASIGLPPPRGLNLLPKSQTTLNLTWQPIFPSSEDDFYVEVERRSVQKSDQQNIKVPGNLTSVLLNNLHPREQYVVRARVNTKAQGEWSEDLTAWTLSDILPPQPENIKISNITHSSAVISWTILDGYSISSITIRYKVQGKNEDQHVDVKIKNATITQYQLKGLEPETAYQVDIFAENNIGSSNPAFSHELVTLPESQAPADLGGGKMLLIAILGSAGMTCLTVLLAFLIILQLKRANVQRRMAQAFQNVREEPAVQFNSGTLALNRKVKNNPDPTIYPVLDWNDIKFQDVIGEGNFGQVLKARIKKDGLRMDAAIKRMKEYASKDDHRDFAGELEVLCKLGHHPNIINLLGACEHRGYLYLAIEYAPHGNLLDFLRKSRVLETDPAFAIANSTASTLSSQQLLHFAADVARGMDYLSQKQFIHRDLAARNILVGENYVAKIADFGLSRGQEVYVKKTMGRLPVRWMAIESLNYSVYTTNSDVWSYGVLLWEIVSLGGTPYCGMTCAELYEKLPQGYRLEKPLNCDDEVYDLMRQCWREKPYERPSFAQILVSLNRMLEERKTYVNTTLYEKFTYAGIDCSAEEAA

[5] = target: Angiopoietin-1 receptor (Homo sapiens) (UniProt Q02763); conditions: at 1 µM
[6] = target: T2, Non-receptor tyrosine-protein kinase TNK1 (Homo sapiens) (UniProt Q13470); conditions: at 0.1 µM
T2 sequence (whole entry): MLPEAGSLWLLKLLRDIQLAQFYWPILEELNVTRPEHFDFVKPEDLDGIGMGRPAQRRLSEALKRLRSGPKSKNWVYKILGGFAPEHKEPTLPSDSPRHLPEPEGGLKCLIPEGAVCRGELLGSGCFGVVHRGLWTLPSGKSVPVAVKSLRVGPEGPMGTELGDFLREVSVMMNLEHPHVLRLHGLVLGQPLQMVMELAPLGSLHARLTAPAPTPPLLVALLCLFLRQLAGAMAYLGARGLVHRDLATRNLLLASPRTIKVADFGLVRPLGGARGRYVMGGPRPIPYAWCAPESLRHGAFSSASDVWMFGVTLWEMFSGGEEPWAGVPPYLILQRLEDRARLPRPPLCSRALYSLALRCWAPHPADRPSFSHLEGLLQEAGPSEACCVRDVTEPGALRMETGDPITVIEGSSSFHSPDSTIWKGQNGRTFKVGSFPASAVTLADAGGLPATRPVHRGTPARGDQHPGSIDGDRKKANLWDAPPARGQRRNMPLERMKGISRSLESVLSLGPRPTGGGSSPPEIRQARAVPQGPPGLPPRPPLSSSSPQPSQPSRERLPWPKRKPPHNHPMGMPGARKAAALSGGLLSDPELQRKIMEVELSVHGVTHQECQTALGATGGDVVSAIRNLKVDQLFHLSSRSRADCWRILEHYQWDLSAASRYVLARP

[7] = target: T2, Non-receptor tyrosine-protein kinase TNK1 (Homo sapiens); conditions: at 1 µM
[8] = target: Activated CDC42 kinase 1 (Homo sapiens) (UniProt Q07912); conditions: at 0.1 µM
Activated CDC42 kinase 1 (Homo sapiens), sequence (Q07912 whole entry, looked up): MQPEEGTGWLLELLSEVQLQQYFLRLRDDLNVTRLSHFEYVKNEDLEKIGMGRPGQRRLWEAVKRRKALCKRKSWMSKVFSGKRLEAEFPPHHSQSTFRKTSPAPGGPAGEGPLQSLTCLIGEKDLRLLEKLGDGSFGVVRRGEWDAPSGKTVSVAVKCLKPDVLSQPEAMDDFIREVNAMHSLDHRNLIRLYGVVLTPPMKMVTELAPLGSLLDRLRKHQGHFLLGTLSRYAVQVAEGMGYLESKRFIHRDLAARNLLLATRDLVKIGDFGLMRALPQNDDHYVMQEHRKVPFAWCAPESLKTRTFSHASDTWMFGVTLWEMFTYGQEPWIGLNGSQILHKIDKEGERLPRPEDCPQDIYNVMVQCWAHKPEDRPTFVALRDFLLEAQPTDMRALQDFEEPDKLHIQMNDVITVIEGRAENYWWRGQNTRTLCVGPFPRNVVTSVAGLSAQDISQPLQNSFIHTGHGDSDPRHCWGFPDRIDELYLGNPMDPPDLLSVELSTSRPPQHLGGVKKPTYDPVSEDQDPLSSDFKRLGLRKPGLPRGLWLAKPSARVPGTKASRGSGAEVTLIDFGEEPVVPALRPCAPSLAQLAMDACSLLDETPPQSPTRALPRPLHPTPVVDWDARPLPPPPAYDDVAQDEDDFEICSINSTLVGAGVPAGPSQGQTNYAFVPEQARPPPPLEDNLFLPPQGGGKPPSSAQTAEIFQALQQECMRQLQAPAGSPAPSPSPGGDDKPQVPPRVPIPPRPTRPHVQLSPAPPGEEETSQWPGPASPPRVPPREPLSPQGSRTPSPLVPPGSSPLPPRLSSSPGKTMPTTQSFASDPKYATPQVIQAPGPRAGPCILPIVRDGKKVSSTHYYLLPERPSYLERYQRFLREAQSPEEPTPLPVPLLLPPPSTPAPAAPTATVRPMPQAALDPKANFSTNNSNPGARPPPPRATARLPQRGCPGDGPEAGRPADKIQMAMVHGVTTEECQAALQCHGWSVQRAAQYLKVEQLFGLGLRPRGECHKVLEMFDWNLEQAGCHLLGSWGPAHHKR

[9] = target: Activated CDC42 kinase 1 (Homo sapiens) (UniProt Q07912); conditions: at 1 µM
[10] = target: High affinity nerve growth factor receptor (Homo sapiens) (UniProt P04629); conditions: at 0.1 µM
High affinity nerve growth factor receptor (Homo sapiens), sequence (P04629 33-796 limits assumed): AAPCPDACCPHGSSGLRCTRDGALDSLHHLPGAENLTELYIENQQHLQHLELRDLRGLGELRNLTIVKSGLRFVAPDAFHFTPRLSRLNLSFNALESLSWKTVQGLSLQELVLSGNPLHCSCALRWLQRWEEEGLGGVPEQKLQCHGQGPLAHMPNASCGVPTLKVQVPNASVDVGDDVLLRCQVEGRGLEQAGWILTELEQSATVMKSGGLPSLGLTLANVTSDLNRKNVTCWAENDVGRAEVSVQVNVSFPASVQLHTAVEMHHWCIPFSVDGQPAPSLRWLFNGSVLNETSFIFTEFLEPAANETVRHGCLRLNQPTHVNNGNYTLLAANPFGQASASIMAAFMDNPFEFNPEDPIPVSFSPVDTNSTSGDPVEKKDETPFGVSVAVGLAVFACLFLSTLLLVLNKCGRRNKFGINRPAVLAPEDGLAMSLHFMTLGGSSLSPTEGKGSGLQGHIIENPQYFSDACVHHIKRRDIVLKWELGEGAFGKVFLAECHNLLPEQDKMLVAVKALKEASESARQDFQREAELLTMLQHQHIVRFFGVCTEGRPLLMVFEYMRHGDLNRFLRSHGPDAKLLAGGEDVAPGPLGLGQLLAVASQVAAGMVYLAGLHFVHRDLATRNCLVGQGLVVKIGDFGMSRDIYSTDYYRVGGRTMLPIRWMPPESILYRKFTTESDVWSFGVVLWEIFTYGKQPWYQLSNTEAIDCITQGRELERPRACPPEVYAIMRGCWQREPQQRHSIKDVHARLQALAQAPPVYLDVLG

[11] = target: High affinity nerve growth factor receptor (Homo sapiens) (UniProt P04629); conditions: at 1 µM
[12] = target: BDNF/NT-3 growth factors receptor (Homo sapiens) (UniProt Q16620); conditions: at 0.1 µM
BDNF/NT-3 growth factors receptor (Homo sapiens), sequence (Q16620 32-822 limits assumed): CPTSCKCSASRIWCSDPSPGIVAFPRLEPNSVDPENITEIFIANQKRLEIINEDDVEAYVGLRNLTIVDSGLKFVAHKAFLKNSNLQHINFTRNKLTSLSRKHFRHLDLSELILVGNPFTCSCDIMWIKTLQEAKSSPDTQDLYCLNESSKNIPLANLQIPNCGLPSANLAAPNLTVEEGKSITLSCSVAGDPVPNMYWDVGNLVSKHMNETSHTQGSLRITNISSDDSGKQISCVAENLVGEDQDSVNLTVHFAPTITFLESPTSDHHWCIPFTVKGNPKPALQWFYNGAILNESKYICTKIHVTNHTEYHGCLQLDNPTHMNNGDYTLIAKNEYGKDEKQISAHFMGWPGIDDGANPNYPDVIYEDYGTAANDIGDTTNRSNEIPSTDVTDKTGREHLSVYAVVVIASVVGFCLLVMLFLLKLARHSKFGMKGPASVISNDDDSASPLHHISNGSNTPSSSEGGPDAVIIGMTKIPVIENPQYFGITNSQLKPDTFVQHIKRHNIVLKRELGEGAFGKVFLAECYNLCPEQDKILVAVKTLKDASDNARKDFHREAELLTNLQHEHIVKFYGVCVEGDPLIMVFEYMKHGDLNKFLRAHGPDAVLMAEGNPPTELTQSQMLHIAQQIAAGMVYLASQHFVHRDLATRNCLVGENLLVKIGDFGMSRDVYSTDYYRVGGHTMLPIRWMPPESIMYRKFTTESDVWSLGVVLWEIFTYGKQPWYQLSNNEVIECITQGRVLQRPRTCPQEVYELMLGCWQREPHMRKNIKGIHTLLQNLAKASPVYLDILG

[13] = target: BDNF/NT-3 growth factors receptor (Homo sapiens) (UniProt Q16620); conditions: at 1 µM
[14] = target: NT-3 growth factor receptor (Homo sapiens) (UniProt Q16288); conditions: at 0.1 µM
NT-3 growth factor receptor (Homo sapiens), sequence (Q16288 32-839 limits assumed): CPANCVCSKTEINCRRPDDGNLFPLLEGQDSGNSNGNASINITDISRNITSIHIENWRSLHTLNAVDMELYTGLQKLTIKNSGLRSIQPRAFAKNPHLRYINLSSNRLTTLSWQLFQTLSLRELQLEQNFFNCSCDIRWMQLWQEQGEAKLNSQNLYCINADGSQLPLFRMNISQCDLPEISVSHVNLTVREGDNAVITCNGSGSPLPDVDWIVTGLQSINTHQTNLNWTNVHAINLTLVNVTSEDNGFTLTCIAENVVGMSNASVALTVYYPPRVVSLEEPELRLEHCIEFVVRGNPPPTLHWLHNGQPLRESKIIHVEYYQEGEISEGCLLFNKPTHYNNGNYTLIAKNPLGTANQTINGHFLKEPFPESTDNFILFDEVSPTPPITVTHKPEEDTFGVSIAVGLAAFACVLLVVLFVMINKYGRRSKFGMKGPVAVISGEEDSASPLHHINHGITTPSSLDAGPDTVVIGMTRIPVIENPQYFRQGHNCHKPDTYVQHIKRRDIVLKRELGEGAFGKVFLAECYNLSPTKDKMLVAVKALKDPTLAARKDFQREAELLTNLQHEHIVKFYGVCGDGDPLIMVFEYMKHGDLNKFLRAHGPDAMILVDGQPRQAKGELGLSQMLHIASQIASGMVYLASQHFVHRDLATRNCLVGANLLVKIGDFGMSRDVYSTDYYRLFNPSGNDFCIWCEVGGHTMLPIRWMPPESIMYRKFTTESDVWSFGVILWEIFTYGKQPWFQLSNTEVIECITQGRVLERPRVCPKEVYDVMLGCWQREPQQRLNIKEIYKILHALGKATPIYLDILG

[15] = target: NT-3 growth factor receptor (Homo sapiens) (UniProt Q16288); conditions: at 1 µM
[16] = target: T3, Tyrosine-protein kinase TXK (Homo sapiens) (UniProt P42681); conditions: at 0.1 µM
T3 sequence (whole entry): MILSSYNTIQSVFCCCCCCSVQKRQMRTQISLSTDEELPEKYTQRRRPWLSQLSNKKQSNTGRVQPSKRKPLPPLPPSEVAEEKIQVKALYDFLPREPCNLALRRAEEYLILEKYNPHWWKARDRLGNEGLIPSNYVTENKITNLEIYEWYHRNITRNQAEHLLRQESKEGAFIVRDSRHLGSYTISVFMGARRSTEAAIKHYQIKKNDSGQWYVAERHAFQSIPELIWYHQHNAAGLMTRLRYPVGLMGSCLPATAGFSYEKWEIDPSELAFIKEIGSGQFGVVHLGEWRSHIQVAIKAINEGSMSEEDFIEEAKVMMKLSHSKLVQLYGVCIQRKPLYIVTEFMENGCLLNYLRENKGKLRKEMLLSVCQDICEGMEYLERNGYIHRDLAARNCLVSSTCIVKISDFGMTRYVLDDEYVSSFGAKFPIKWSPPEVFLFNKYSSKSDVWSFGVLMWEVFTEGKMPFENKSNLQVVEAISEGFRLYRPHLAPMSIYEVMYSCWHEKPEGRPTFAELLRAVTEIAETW

[17] = target: T3, Tyrosine-protein kinase TXK (Homo sapiens); conditions: at 1 µM
[18] = target: Non-receptor tyrosine-protein kinase TYK2 (Homo sapiens) (UniProt P29597); conditions: at 0.1 µM;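 further: each value is a mean of the inhibition readings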
[19] = target: T4, Dual specificity protein kinase TTK (Homo sapiens) (UniProt P33981); conditions: at 1 µM;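 further: reported figures are mean TTK inhibition at 1 µM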
T4 sequence (whole entry): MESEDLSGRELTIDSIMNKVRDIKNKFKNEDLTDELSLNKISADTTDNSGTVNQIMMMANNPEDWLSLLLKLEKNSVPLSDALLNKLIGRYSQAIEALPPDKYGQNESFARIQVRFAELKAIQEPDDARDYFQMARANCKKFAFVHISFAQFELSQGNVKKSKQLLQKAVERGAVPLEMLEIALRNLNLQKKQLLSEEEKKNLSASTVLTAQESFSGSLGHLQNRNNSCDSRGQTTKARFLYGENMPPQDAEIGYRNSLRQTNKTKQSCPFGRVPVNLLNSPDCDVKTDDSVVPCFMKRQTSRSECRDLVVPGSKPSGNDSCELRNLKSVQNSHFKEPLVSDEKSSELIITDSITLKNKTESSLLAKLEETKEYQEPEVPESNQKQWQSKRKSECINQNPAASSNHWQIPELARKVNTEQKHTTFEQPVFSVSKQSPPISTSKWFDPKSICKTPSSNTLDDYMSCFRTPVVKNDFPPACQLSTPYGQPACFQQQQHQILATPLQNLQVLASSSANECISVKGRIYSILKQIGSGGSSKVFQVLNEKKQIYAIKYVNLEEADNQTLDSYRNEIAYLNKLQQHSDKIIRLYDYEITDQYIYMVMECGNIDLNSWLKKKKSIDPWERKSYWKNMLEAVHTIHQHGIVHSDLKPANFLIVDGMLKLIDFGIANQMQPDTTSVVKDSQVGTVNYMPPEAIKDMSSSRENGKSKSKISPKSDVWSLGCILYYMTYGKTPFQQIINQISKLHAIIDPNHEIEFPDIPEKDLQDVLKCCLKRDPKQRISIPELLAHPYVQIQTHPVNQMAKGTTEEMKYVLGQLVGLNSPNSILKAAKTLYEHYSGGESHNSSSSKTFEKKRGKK

[20] = target: T5, Aurora kinase A (Homo sapiens) (UniProt O14965); conditions: at 0.1 µM;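 further: each reported value is a mean percent inhibition of Aurora-A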
T5 sequence (whole entry): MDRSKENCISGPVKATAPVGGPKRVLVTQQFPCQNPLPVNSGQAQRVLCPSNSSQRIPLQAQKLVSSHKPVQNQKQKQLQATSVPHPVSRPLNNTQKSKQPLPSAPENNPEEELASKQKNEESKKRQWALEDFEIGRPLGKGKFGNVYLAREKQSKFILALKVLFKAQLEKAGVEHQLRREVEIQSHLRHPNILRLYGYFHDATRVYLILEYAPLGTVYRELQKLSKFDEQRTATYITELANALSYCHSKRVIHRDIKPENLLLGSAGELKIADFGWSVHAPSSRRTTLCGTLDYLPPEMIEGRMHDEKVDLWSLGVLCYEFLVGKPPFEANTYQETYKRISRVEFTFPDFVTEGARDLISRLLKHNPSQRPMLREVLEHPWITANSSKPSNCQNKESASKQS

| Structure (SMILES) | inhibition [1] [%] | inhibition [2] [%] | inhibition [3] [%] | inhibition [4] [%] | inhibition [5] [%] | inhibition [6] [%] | inhibition [7] [%] | inhibition [8] [%] | inhibition [9] [%] | inhibition [10] [%] | inhibition [11] [%] | inhibition [12] [%] | inhibition [13] [%] | inhibition [14] [%] | inhibition [15] [%] | inhibition [16] [%] | inhibition [17] [%] | inhibition [18] [%] | inhibition [19] [%] | inhibition [20] [%] |
| --- | --- | --- | --- | --- | --- | --- | --- | --- | --- | --- | --- | --- | --- | --- | --- | --- | --- | --- | --- | --- |
| NS(=O)(=O)c1ccc(N/N=C2\C(=O)Nc3ccc(C(=O)NCc4ccncc4)cc32)cc1 | -2.54 | 3.82 | 7.13 | -0.94 | 1.16 | 3.58 | 17.5 | 0.57 | 2.58 | 4.11 | 33.7 | 13 | 60 | 19.2 | 66.2 | 2.66 | 5.17 | -8.31 | 69.2 | 6.11 |
| COc1cc(N2CCN(C(C)C)CC2)ccc1Nc1nc(Nc2cccc(F)c2C(=O)O)c2cc[nH]c2n1 | -7.57 | 4.02 | 5.87 | 2.04 | 5.53 | 8.72 | 53.4 | 1.91 | 5.95 | 4.69 | 0.85 | 3.78 | 6.6 | 2.64 | 4.58 | 1.98 | 3.5 | -3.16 | 77.3 | 3.47 |
| COc1ccc2ncn(-c3cc(O[C@H](C)c4ccccc4C(F)(F)F)c(C(N)=O)s3)c2c1 | 0.76 | 1.04 | -0.18 | 1.94 | 4.83 | 1.54 | 19.8 | 0.19 | 2.86 | -0.31 | 2.53 | -0.31 | 4.65 | 0.4 | 5.65 | 1.46 | 2.56 | 0.28 | 5.58 | -0.03 |
| N#Cc1cccc(Nc2ncc(-c3ccccc3)o2)c1 | -0.14 | 1.29 | 2.29 | 0.48 | 2.45 | 2.36 | 15.4 | 0.46 | 0.86 | -0.7 | 12.6 | 3.16 | 26.5 | 4.53 | 25.1 | 1.62 | 3.17 | -5.06 | 8.8 | 1.03 |
| CC1(C)CC(n2cnc(-c3ccc(F)cc3)c2-c2ccnc(N)n2)CC(C)(C)N1 | 0.92 | 1.41 | -0.41 | 1.61 | 3.96 | -0.43 | -1.61 | -0.24 | 0.43 | 6.46 | 0.77 | 1.16 | 2.03 | 0.21 | 2.79 | 0.09 | 0.75 | 1 | 1.53 | -0.03 |
| COc1ccccc1-c1cc(/C=C2\C(=O)Nc3ncc(Br)cc32)cc(Br)c1O | -0.96 | 4.41 | 10.3 | 4.42 | 6.14 | 40.2 | 80.4 | 1.04 | 0.66 | 9.43 | 61.7 | 38.7 | 89.2 | 41.7 | 93.9 | 3.05 | 6.65 | -5.9 | 9.88 | 13.4 |
| COc1cc2c(cc1Nc1nc(Nc3cccc(F)c3C(N)=O)c3cc[nH]c3n1)N(C(=O)CN1CCN(C(C)C)CC1)CC2 | 3.08 | 5.26 | 1.94 | 4.46 | 2.66 | 3.48 | 22.4 | 1.09 | 5.91 | 1.48 | 0.01 | -0.13 | 0.84 | -1.97 | -0.99 | 7.39 | 3.01 | 0.12 | 47.7 | 0.69 |
